21 compounds from PubChem BioAssay AID720550 (National Center for Advancing Translational Sciences (NCATS), 2013) can be followed below.

Inconclusive results are not listed. Values without a mark were called inactive. The source made the active and inactive calls. The call rests on the fitted dose curve; in most records, active means well fitted curve in the direction sought with a large enough effect; inconclusive means small, poorly fitted or top-dose-only effect, or another doubt; inactive means no such curve, though single readings can be large or run the other way.

The test in a line: qHTS for Inhibitors of Bloom's syndrome helicase (BLM): Thiazole Orange DNA Binding Counterscreen for SAR. The following applies: fluorescence; Potency: Thiazole orange DNA displacement; series mostly up to 57.1 µM; activity change, negative = displacement: at the top concentration. In short, it runs like this:
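Counterscreen for nonspecific DNA binding: thiazole orange (100 nM) pre-bound to 50 nM unlabeled DNA, test compound added, 15 min room-temperature incubation, then ex 480/em 530 nm fluorescence measured; lack of displacement preferred.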
For orientation: Quantitative high-throughput screening tests each substance at several concentrations.
Regarding `O=c1c(Nc2ccc(Br)c(Br)c2)c(Nc2nnc(-c3ccncc3)s2)c1=O`, the Potency is 10.2 µM (active).

Turning to `Cc1cc(NC(=O)Nc2cccc(-c3ccncc3)n2)ccc1F`, the “activity change, negative = displacement” value is -8.74%.

For `N#Cc1ccc(NC(=O)Nc2nnc(-c3ccncc3)s2)c(Cl)c1`, the “activity change, negative = displacement” value was 24.2%.

Consider `N#Cc1ccc(NC(=O)Nc2nnc(-c3ccncc3)s2)cc1`, for which the “activity change, negative = displacement” value was 62.4%.

With `O=C(Nc1ccc(Cl)c(Cl)c1)Nc1ccnc(-c2ccncc2)n1`, the “activity change, negative = displacement” value is 558%.

In the case of `O=C(Nc1ccc(-n2cncn2)c(F)c1)Nc1nnc(-c2ccncc2)s1`, the “activity change, negative = displacement” value was -0.894%.

Turning to `c1ccc2[nH]c(Nc3nnc(-c4ccncc4)s3)nc2c1`, the “activity change, negative = displacement” value was -17.6%.

Take `O=C(Nc1ccc(Cl)c(Cl)c1)Nc1ncc(-c2ccncc2)s1`: the “activity change, negative = displacement” value was 126%.

In the case of `Cc1cc(NC(=O)Nc2nnc(-c3cccnc3)s2)ccc1Br`, the “activity change, negative = displacement” value is 51.4%.

Regarding `O=C(Nc1ccc(Cl)cc1)Nc1nnc(-c2ccncc2)s1`, the “activity change, negative = displacement” value was 34.7%.

Turning to `CC(C)(C)c1ccc(-c2nnc(NC(=O)Nc3ccc4ccccc4c3)s2)cc1`, the “activity change, negative = displacement” value was 12.2%.

As for `CCOc1ccc(NC(=O)Nc2ccc(-c3nc4ccccc4[nH]3)cc2)cc1`, the “activity change, negative = displacement” value was 71.7%.

Consider `O=C(Nc1ccc(F)c(C(F)(F)F)c1)Nc1nnc(C2CCCCC2)s1`, for which the “activity change, negative = displacement” value was 56.4%.

For the compound `O=C(Nc1ccc(F)c(C(F)(F)F)c1)Nc1nnc(-c2ccncc2)o1`, the “activity change, negative = displacement” value is -22.2%.

`O=C(Nc1cccc(C(=O)O)c1)Nc1nnc(-c2ccncc2)s1`: the “activity change, negative = displacement” value was 18.2%.

Take `Cc1cc(NC(=O)Nc2nnc(-c3cccnc3)s2)ccc1F`: the “activity change, negative = displacement” value is -2.21%.

On to `O=C(Nc1ccc(F)c(C(F)(F)F)c1)Nc1nnc(-c2cccnc2)s1`, for which the “activity change, negative = displacement” value was -2.96%.

In the case of `O=C(Nc1cccc(C(F)(F)F)c1)Nc1nnc(-c2ccncc2)s1`, the “activity change, negative = displacement” value was 48.7%.

As to `O=C(Nc1nnc(-c2ccncc2)s1)Oc1ccc2ccccc2c1`, the “activity change, negative = displacement” value was 156%.

Consider `CN(C(=O)Nc1ccc2ccccc2c1)c1nnc(-c2ccncc2)s1`, for which the “activity change, negative = displacement” value is 387%.

Take `Cc1cc(NC(=O)Nc2cccc(-c3ccncc3)n2)ccc1Br`: the “activity change, negative = displacement” value is 24.6%.
